Data taken from the supplement of paper PMC10849652.
Of roughly 7,900 targets only a part is listed; those with a hit were picked by preference. About 0.6% of all pairs of compound and target were hits.

What was measured:
Test in all cases: log2 fold change, soluble protein after heating vs DMSO (PISA); higher = thermal stabilisation; K562 cells, 10 uM, 30 min; active = over 0.2 and 3.5 SD of the protein, either way, in both replicates (recomputed)
[1] = compound: CC[C@@H]1C(=O)N(C)c2cnc(Nc3ccc(C(=O)NC4CCN(C)CC4)cc3OC)nc2N1C1CCCC1
Summary of the method: (§1)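 K562 cells at 2×10^6 cells/mL were treated with 10 μM compound for 30 min. Aliquots were heated for 3 min across 48°C-58°C, pooled, and extracted in PBS with 0.5% NP-40 at 4°C; soluble protein was the supernatant after 21,000xg for 90 min. Soluble protein was quantified by TMTpro 16plex LC-MS/MS with channel sums equalised, and reported as log2 fold change in thermal stability against DMSO controls, with values from duplicates.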

volasertib = compound: CC[C@@H]1C(=O)N(C)c2cnc(Nc3ccc(C(=O)N[C@H]4CC[C@H](N5CCN(CC6CC6)CC5)CC4)cc3OC)nc2N1C(C)C [volasertib]
Summary of the method: as §1

[2] = compound: CC[C@H](C)N1C=C(C2=C(C=C(C=C21)C3=CN=C(C=C3)N4CCNCC4)C(=O)NCC5=C(C=C(NC5=O)C)C)C
Summary of the method: as §1

epoxomicin = compound: CC[C@H](C)[C@@H](C(=O)N[C@@H]([C@@H](C)O)C(=O)N[C@@H](CC(C)C)C(=O)[C@]1(CO1)C)NC(=O)[C@H]([C@@H](C)CC)N(C)C(=O)C [epoxomicin]
Summary of the method: as §1

[3] = compound: CCn1c(C(=O)N(C2CC2)C2CC2)cc2c3c(ncn3C)c(Nc3cc(C)n(C)n3)nc21
Summary of the method: as §1

[4] = compound: CCn1cc(-c2ccnc3[nH]c(-c4cccc(CN(C)C)c4)cc23)c(-c2ccc(NC(=O)N(C)C)cc2)n1
Summary of the method: as §1

[5] = compound: CN(C)CC(=O)Nc1ccc2[nH]c(=O)c3ccccc3c2c1
Summary of the method: as §1

rosiglitazone = compound: CN(CCOC1=CC=C(C=C1)C[C@H]2C(=O)NC(=O)S2)C3=CC=CC=N3 (racemic) [rosiglitazone]
Summary of the method: as §1

[6] = compound: CN1C2=C(C3=C1C(=O)N(N=C3)CC4=CC(=CC=C4)N)SC(=C2)S(=O)C
Summary of the method: as §1

[7] = compound: CN1CCC(CNc2ccc3ncc(-c4cccc(OC(F)(F)F)c4)n3n2)CC1
Summary of the method: as §1

saracatinib = compound: CN1CCN(CCOc2cc(OC3CCOCC3)c3c(Nc4c(Cl)ccc5c4OCO5)ncnc3c2)CC1 [saracatinib]
Summary of the method: as §1

sotrastaurin = compound: CN1CCN(c2nc(C3=C(c4c[nH]c5ccccc45)C(=O)NC3=O)c3ccccc3n2)CC1 [sotrastaurin]
Summary of the method: as §1

alvocidib = compound: CN1CC[C@H](c2c(O)cc(O)c3c(=O)cc(-c4ccccc4Cl)oc23)[C@H](O)C1 [alvocidib]
Summary of the method: as §1

Tubastatin A = compound: CN1CCc2c(c3ccccc3n2Cc2ccc(C(=O)NO)cc2)C1 [Tubastatin A]
Summary of the method: as §1

[8] = compound: CNC(=O)C1=CC=CC=C1NC2=NC(=NC=C2Cl)NC3=C(C=C(C=C3)N4CCOCC4)OC
Summary of the method: as §1

defactinib = compound: CNC(=O)c1ccc(Nc2ncc(C(F)(F)F)c(NCc3nccnc3N(C)S(C)(=O)=O)n2)cc1 [defactinib]
Summary of the method: as §1

rucaparib = compound: CNCc1ccc(-c2[nH]c3cc(F)cc4c3c2CCNC4=O)cc1 [rucaparib]
Summary of the method: as §1

[9] = compound: CNc1nc(-c2ccc3c(N)n[nH]c3c2)cc(N2C[C@@H](C(=O)NC3CCCCC3)CC[C@H]2C)n1
Summary of the method: as §1

encorafenib = compound: COC(=O)N[C@@H](C)CNc1nccc(-c2cn(C(C)C)nc2-c2cc(Cl)cc(NS(C)(=O)=O)c2F)n1 [encorafenib]
Summary of the method: as §1

[10] = compound: COC(=O)[C@H](CCSC)NC(=O)C1=C(C=C(C=C1)NC[C@H](CS)N)C2=CC=CC=C2
Summary of the method: as §1

Measured: log2 fold change

TARBP1 (UniProt Q13395)
UniProt Q13395, sequence (Q13395 whole entry, looked up): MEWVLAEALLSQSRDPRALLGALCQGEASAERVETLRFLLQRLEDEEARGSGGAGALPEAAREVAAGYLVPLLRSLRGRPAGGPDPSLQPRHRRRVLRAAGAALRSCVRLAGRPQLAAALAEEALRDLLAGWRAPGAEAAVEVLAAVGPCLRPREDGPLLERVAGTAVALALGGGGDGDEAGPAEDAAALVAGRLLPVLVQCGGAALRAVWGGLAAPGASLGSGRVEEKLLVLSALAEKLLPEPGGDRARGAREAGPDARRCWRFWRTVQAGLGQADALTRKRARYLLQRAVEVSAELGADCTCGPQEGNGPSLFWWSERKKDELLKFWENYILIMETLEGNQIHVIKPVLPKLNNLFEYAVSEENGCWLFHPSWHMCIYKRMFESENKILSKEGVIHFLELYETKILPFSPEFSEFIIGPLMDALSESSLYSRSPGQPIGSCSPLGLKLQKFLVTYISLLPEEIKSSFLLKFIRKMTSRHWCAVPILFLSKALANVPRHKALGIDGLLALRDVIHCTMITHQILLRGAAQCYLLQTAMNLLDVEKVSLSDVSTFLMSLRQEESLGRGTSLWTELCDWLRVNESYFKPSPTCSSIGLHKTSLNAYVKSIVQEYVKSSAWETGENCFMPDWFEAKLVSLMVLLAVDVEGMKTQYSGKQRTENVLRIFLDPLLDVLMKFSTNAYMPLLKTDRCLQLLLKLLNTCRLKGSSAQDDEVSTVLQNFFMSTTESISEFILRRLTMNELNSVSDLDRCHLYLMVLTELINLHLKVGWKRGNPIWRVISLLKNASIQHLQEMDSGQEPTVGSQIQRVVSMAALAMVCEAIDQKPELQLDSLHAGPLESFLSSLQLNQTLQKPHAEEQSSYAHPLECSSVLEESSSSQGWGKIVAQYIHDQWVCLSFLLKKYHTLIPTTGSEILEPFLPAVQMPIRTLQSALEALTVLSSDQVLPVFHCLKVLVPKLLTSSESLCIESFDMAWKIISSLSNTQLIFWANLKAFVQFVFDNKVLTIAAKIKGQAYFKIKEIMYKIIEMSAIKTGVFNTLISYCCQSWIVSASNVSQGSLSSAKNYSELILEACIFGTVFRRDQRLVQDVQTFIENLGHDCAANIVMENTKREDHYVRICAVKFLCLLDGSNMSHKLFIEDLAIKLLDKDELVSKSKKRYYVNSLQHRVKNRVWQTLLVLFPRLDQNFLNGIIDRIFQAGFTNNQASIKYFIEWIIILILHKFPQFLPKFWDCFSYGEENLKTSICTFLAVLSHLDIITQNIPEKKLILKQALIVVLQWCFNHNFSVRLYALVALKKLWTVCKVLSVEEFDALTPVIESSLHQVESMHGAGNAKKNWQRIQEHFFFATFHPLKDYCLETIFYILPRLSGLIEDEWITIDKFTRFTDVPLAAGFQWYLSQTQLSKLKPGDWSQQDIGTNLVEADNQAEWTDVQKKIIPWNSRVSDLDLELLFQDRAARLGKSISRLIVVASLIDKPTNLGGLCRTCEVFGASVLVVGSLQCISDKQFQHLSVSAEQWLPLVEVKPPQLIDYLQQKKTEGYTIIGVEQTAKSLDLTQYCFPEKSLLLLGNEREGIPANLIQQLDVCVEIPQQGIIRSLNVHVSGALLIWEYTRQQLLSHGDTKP
inactive: [1] -0.022 | [2] -0.107 | epoxomicin 0.121 | [3] 0.018 | [4] 0.077 | [5] -0.012 | rosiglitazone 0.013 | [6] 0.001 | [7] -0.027 | saracatinib 0.026 | sotrastaurin -0.036 | alvocidib -0.031 | Tubastatin A -0.033 | [8] 0.021 | defactinib -0.026 | rucaparib 0.042 | [9] -0.027 | encorafenib -0.041 | [10] 0.014
active: volasertib -0.337

SRSF6 (UniProt Q13247)
UniProt Q13247, sequence (Q13247 whole entry, looked up): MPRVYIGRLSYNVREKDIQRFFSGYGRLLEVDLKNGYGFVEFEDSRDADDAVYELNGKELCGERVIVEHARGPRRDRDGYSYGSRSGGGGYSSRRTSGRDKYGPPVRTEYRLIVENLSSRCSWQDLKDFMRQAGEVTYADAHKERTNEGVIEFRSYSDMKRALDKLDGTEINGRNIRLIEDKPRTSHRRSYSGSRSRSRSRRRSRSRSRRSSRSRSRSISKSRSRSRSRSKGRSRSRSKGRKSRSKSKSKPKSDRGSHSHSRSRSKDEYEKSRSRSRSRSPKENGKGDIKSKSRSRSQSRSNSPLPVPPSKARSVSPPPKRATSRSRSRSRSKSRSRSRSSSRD
inactive: [1] 0.011 | volasertib 0.174 | [2] 0.116 | epoxomicin -0.181 | [3] -0.004 | [4] 0.028 | [5] -0.08 | rosiglitazone -0.043 | [6] 0.207 | [7] 0.315 | saracatinib 0.032 | sotrastaurin 0.031 | alvocidib 0.054 | Tubastatin A 0.092 | [8] -0.331 | defactinib 0.032 | rucaparib 0.227 | [9] -0.113 | encorafenib 0.096 | [10] 0.018

TBRG4 (UniProt Q969Z0)
UniProt Q969Z0, sequence (Q969Z0 whole entry, looked up): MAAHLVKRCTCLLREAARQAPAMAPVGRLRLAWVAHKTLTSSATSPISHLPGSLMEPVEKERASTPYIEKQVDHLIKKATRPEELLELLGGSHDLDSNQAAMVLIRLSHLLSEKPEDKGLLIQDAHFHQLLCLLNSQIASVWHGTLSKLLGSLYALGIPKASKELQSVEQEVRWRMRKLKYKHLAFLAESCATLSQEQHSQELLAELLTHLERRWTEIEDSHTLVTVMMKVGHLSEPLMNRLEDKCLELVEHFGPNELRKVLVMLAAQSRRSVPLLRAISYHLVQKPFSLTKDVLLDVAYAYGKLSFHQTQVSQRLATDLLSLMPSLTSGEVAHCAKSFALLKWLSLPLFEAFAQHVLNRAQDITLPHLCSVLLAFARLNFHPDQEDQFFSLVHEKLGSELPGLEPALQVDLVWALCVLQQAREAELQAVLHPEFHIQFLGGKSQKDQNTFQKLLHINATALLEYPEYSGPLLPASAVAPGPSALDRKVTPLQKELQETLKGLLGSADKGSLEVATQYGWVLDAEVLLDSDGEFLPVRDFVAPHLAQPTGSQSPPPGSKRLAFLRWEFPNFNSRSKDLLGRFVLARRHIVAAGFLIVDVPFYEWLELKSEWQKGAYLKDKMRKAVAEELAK
active: [7] -1.19
inactive: [1] -0.361 | volasertib -0.583 | [2] -0.003 | epoxomicin 0.12 | [3] -0.034 | [4] 0.009 | [5] 0.111 | rosiglitazone 0.073 | [6] 0.047 | saracatinib -0.093 | sotrastaurin -0.431 | alvocidib -0.345 | Tubastatin A 0.044 | [8] -0.177 | defactinib -0.25 | rucaparib 0.008 | [9] -0.144 | encorafenib 0.071 | [10] -0.062

SNRNP27 (UniProt Q8WVK2)
UniProt Q8WVK2, sequence (Q8WVK2 whole entry, looked up): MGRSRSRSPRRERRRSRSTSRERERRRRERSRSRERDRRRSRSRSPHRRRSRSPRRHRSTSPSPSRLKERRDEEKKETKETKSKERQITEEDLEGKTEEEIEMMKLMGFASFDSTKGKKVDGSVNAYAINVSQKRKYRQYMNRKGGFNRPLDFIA
inactive: [1] 0.029 | volasertib 0.014 | [2] -0.08 | epoxomicin 0.01 | [3] 0.051 | [4] 0.038 | [5] 0.005 | rosiglitazone -0.027 | [6] 0.051 | [7] -0.032 | saracatinib -0.071 | sotrastaurin 0.048 | alvocidib 0.062 | Tubastatin A -0.023 | [8] -0.036 | defactinib 0.015 | rucaparib 0.049 | [9] -0.09 | encorafenib -0.061 | [10] 0.097

SNX3 (UniProt O60493)
inactive: [1] -0.071 | volasertib -0.147 | [2] 0.107 | epoxomicin -0.033 | [3] -0.176 | [4] 0.057 | [5] 0.077 | rosiglitazone 0.018 | [6] 0.116 | [7] -0.319 | saracatinib -0.086 | sotrastaurin 0.038 | alvocidib -0.016 | Tubastatin A -0.005 | [8] 0.018 | defactinib -0.067 | rucaparib 0.081 | [9] 0.026 | encorafenib 0.194 | [10] -0.079

SUPT16H (UniProt Q9Y5B9)
active: defactinib -0.476
inactive: [1] -0.426 | volasertib -0.363 | [2] 0.095 | epoxomicin 0.085 | [3] -0.108 | [4] -0.089 | [5] 0.285 | rosiglitazone 0.073 | [6] -0.02 | [7] -0.198 | saracatinib -0.125 | sotrastaurin -0.209 | alvocidib -0.359 | Tubastatin A 0.374 | [8] 0.034 | rucaparib -0.104 | [9] 0.024 | encorafenib 0.113 | [10] -0.138

ST6GAL1 (UniProt P15907)
active: [1] -0.221
inactive: volasertib -0.257 | [2] 0.003 | epoxomicin -0.066 | [3] 0.019 | [4] 0.01 | [5] 0.041 | rosiglitazone 0.058 | [6] -0.057 | [7] -0.149 | saracatinib -0.001 | sotrastaurin 0.018 | alvocidib 0.006 | Tubastatin A 0.026 | [8] 0.159 | defactinib -0.03 | rucaparib 0.004 | [9] 0.05 | encorafenib 0.037 | [10] -0.08

SMARCAD1 isoform 2 (UniProt Q9H4L7)
UniProt Q9H4L7, sequence (Q9H4L7 whole entry, looked up): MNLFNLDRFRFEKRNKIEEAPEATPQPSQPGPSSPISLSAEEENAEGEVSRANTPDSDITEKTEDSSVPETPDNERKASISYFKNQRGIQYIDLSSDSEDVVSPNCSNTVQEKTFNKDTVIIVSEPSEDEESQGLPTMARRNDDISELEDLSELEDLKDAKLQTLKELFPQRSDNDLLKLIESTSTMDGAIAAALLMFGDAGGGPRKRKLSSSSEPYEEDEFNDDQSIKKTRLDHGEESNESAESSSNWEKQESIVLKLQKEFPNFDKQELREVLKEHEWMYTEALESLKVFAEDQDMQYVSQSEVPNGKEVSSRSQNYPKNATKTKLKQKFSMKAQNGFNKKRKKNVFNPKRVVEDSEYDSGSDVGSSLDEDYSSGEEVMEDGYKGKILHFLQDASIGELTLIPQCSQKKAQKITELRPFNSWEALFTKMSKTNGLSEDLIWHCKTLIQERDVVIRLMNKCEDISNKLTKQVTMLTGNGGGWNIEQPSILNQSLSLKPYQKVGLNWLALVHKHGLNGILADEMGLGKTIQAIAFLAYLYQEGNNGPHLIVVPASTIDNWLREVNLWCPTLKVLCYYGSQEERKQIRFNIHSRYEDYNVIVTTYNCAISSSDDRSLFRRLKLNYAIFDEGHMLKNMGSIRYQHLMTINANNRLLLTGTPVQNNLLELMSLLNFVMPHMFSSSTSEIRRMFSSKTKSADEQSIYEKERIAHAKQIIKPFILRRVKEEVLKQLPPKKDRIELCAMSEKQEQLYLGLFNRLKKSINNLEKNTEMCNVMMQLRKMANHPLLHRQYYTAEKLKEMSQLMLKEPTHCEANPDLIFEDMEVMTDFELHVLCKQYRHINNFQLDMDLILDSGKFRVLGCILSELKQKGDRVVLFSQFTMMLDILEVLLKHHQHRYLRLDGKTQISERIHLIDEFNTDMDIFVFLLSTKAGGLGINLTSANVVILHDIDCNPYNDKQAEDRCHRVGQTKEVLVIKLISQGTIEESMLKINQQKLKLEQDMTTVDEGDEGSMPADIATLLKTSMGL
active: volasertib -0.378
inactive: [1] -0.085 | [2] 0.057 | epoxomicin 0.046 | [3] -0.055 | [4] -0.1 | [5] 0.04 | rosiglitazone 0.071 | [6] -0.037 | [7] -0.1 | saracatinib -0.086 | sotrastaurin -0.043 | alvocidib -0.243 | Tubastatin A 0.053 | [8] 0.016 | defactinib -0.099 | rucaparib -0.056 | [9] 0.035 | encorafenib 0.029 | [10] -0.023

TBC1D23 (UniProt Q9NUY8)
UniProt Q9NUY8, sequence (Q9NUY8 whole entry, looked up): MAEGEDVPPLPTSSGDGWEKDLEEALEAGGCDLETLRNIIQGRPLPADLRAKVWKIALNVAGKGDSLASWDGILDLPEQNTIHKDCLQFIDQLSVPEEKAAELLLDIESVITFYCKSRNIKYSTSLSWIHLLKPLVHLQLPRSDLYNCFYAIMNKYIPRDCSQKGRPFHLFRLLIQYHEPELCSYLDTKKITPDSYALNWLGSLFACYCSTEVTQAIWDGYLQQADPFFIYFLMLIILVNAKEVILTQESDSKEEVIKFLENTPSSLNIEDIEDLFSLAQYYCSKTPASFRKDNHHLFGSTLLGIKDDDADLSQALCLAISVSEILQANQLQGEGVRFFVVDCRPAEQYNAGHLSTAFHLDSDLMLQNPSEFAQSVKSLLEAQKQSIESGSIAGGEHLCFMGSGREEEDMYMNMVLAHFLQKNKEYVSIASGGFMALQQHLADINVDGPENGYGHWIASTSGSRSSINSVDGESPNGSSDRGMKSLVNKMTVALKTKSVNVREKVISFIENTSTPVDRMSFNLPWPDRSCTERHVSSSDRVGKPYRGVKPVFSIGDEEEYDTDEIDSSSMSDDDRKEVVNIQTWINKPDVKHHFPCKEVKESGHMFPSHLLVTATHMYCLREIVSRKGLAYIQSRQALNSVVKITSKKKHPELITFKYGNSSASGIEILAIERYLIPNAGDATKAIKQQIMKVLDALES
active: [7] -0.651
inactive: [1] -0.228 | volasertib -0.261 | [2] 0.008 | epoxomicin 0.049 | [3] -0.05 | [4] -0.069 | [5] 0.025 | rosiglitazone 0.042 | [6] 0.043 | saracatinib -0.023 | sotrastaurin -0.073 | alvocidib -0.053 | Tubastatin A 0.043 | [8] -0.027 | defactinib -0.109 | rucaparib -0.038 | [9] -0.074 | encorafenib 0.079 | [10] -0.047

SLC9A6 isoform 2 (UniProt Q92581)
inactive: [1] 0.047 | volasertib -0.081 | [2] 0.009 | epoxomicin -0.013 | [3] -0.003 | [4] -0.003 | [5] -0.026 | rosiglitazone -0.013 | [6] -0.039 | [7] -0.071 | saracatinib 0.06 | sotrastaurin 0.048 | alvocidib -0.016 | Tubastatin A -0.027 | [8] 0.001 | defactinib -0.027 | rucaparib -0.015 | [9] -0.07 | encorafenib 0.008 | [10] 0.053

SLC7A6OS (UniProt Q96CW6)
inactive: [1] -0.027 | volasertib -0.084 | [2] -0.042 | epoxomicin 0.01 | [3] -0.07 | [4] -0.038 | [5] 0.004 | rosiglitazone -0.06 | [6] -0.05 | [7] 0.055 | saracatinib 0.14 | sotrastaurin 0.008 | alvocidib 0.024 | Tubastatin A -0.001 | [8] 0.031 | defactinib -0.144 | rucaparib -0.05 | [9] -0.078 | encorafenib -0.004 | [10] 0.06

TIMM21 (UniProt Q9BVV7)
UniProt Q9BVV7, sequence (Q9BVV7 whole entry, looked up): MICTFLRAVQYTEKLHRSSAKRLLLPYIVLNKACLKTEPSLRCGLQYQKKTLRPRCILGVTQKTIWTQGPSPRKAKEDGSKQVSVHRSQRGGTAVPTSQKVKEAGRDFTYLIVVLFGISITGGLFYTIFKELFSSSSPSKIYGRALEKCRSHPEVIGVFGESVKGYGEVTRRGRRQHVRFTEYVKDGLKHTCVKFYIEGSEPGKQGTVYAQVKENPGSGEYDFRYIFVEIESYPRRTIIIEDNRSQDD
inactive: [1] -0.133 | [2] 0.034 | epoxomicin -0.041 | [3] 0.029 | [4] -0.028 | [5] -0.025 | rosiglitazone 0.05 | [6] -0.044 | [7] -0.227 | saracatinib 0 | sotrastaurin -0.001 | alvocidib -0.05 | Tubastatin A -0.048 | [8] -0.025 | defactinib -0.007 | rucaparib -0.04 | [9] -0.016 | encorafenib 0.063 | [10] 0.051
active: volasertib -0.286

STK4 (UniProt Q13043)
inactive: [1] 0.024 | volasertib 0.006 | [2] 0.014 | epoxomicin 0.033 | [3] -0.029 | [4] -0.041 | [5] 0.013 | rosiglitazone 0.03 | [6] 0.004 | [7] -0.061 | saracatinib 0.006 | sotrastaurin 0.029 | alvocidib -0.01 | Tubastatin A 0.039 | [8] 0.01 | defactinib -0.002 | rucaparib -0.008 | [9] 0.012 | encorafenib 0.077 | [10] -0.003

SSR3 isoform 2 (UniProt Q9UNL2)
UniProt Q9UNL2, sequence (Q9UNL2 whole entry, looked up): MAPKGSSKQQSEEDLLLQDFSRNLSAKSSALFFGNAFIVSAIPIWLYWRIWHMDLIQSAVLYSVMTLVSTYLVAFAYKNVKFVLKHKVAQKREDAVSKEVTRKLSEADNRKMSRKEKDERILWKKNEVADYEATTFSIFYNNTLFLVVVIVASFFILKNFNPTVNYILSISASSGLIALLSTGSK
inactive: [1] 0.05 | volasertib 0.059 | [2] -0.075 | epoxomicin -0.054 | [3] 0.062 | [4] -0.069 | [5] 0.087 | rosiglitazone -0.002 | [6] 0.056 | [7] 0.195 | saracatinib 0.153 | sotrastaurin 0.083 | alvocidib -0.108 | Tubastatin A -0.04 | [8] 0.006 | defactinib -0.006 | rucaparib -0.049 | [9] -0.052 | encorafenib 0.001 | [10] 0.086

TIMM13 (UniProt Q9Y5L4)
UniProt Q9Y5L4, sequence (Q9Y5L4 whole entry, looked up): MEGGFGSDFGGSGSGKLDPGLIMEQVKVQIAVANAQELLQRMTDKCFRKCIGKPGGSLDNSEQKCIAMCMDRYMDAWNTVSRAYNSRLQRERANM
inactive: [1] 0.019 | volasertib -0.048 | [2] 0.027 | epoxomicin 0.213 | [3] 0.024 | [4] 0 | [5] -0.032 | rosiglitazone 0.029 | [6] -0.094 | [7] 0.237 | saracatinib 0.065 | sotrastaurin -0.007 | alvocidib -0.035 | Tubastatin A -0.007 | [8] 0.007 | defactinib -0.038 | rucaparib -0.028 | [9] 0.043 | encorafenib 0.044 | [10] 0

SPART (UniProt Q8N0X7)
inactive: [1] -0.031 | [2] -0.005 | epoxomicin -0.123 | [3] -0.015 | [4] 0.014 | [5] 0.069 | rosiglitazone 0.04 | [6] -0.035 | [7] -0.052 | saracatinib -0.03 | sotrastaurin -0.011 | alvocidib -0.063 | Tubastatin A -0.05 | [8] 0.001 | defactinib -0.109 | rucaparib -0.02 | [9] -0.032 | encorafenib 0.027 | [10] -0.014
active: volasertib -0.224
